Assay results from the supplement of paper PMC10849652.
The full data set covers some 8,800 targets. This sample favours those with a hit. About 0.5% of all pairs of compound and target were hits.

Columns and labels:
Assay in all cases: log2 fold change, soluble protein after heating vs DMSO (PISA); higher = thermal stabilisation; K562 lysate, 10 uM; active = over 0.2 and 3.5 SD of the protein, either way, in both replicates (recomputed)
[1] = compound: C1=CC=C(C=C1)[C@H](COC2=CC3=C(C=C2)NC(=O)N3)NC(=O)C4=CC=CN(C4=O)CC5=CC(=C(C=C5)F)F
How it was run: (§1)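 Dounce homogenisation of K562 pellets in PBS pH 7.4 with 1 mM MgCl2 produced a crude extract, used at 1 mg/mL protein. Exposure to 10 μM compound lasted 30 min, and aliquots were then heated for 3 min across 48°C-58°C, pooled and brought to 0.5% NP-40 at 4°C. The supernatant after 21,000xg for 90 min was quantified by TMTpro 16plex LC-MS/MS with channel sums equalised. Duplicate values are given as log-two fold change in thermal stability relative to solvent controls.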

[2] = compound: CC1=C(SC2=C1C(=N[C@H](C3=NN=C(N32)C)CC(=O)N)C4=CC=C(C=C4)Cl)C
How it was run: as §1

[3] = compound: CC1=C2C(=CC=C1)N=C(N(C2=O)C3=CC=CC=C3C)CN4C=NC5=C(N=CN=C54)N
How it was run: as §1

[4] = compound: Cc1sc2c(c1C)C(c1ccc(Cl)cc1)=N[C@@H](CC(=O)OC(C)(C)C)c1nnc(C)n1-2
How it was run: as §1

[5] = compound: c1ccc([C@@H]2C[C@H]2NC2CCNCC2)cc1
How it was run: as §1

Chain of UniProt Q0ZGT2 (Q0ZGT2 whole entry, looked up): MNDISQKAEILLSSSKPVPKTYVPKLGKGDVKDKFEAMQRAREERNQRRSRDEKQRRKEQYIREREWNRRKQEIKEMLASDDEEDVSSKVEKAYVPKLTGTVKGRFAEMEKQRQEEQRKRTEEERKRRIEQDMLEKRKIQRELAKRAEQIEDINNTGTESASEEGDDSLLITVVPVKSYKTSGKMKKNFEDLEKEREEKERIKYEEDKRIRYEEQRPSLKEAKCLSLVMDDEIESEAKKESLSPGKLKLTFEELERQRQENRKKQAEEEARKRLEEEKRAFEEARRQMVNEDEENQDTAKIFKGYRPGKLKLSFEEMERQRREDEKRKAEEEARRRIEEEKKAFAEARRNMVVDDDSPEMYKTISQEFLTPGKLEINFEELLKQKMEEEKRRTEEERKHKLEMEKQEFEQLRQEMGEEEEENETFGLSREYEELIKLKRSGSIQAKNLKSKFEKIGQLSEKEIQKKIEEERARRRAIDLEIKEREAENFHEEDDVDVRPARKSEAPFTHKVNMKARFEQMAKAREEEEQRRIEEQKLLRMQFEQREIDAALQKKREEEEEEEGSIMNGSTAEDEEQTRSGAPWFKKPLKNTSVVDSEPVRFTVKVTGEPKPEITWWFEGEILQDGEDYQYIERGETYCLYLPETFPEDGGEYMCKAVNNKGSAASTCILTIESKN
Chain of UniProt Q8NC60 (Q8NC60 whole entry, looked up): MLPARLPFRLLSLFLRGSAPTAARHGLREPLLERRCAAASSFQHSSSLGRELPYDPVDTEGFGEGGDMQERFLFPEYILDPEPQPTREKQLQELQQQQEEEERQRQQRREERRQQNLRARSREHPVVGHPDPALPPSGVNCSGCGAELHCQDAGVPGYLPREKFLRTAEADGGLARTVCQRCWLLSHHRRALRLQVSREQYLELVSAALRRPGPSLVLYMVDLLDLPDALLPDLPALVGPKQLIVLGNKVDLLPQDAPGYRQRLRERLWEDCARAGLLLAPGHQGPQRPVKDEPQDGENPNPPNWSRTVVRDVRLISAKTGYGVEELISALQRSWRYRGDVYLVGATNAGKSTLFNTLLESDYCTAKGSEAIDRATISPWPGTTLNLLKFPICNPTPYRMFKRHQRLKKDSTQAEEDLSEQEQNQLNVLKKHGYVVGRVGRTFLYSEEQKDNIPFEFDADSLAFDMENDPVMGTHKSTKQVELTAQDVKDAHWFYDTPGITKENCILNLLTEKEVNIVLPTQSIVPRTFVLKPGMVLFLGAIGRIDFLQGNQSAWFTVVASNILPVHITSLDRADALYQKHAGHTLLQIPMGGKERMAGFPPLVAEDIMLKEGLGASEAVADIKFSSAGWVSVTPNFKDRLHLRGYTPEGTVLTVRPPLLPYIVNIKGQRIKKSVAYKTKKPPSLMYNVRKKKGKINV
Chain of UniProt Q9H4L5 (Q9H4L5 whole entry, looked up): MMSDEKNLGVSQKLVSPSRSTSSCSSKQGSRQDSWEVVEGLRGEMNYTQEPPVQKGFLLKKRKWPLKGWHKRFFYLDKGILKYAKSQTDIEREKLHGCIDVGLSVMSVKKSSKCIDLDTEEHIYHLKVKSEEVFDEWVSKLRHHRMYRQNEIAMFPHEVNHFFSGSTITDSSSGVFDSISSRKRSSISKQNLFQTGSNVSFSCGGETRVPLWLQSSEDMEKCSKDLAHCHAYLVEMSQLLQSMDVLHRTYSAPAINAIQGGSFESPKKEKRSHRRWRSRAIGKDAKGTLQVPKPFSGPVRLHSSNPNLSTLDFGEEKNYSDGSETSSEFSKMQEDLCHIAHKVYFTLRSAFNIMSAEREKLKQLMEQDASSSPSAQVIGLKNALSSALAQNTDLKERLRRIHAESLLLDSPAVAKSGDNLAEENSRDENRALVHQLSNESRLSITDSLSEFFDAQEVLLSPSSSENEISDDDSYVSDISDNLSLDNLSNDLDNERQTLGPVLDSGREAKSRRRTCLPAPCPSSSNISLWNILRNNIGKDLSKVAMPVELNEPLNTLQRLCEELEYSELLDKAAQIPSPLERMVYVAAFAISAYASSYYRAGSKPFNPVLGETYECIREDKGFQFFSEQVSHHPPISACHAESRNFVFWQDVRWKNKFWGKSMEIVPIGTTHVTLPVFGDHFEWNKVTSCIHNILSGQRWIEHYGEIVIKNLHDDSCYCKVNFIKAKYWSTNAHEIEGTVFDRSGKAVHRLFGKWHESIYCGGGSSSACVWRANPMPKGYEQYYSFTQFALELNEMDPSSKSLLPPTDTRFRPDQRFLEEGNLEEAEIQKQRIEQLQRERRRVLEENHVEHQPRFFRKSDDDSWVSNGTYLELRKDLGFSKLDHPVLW
Chain of UniProt Q9UFN0 (Q9UFN0 whole entry, looked up): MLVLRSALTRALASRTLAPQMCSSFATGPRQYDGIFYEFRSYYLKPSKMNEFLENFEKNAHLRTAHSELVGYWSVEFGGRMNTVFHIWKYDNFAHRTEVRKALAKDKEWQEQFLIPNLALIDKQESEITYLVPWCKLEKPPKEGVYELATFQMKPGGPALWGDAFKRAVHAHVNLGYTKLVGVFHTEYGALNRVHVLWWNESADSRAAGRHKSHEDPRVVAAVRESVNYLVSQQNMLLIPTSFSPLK
Chain of UniProt Q13469 (Q13469 whole entry, looked up): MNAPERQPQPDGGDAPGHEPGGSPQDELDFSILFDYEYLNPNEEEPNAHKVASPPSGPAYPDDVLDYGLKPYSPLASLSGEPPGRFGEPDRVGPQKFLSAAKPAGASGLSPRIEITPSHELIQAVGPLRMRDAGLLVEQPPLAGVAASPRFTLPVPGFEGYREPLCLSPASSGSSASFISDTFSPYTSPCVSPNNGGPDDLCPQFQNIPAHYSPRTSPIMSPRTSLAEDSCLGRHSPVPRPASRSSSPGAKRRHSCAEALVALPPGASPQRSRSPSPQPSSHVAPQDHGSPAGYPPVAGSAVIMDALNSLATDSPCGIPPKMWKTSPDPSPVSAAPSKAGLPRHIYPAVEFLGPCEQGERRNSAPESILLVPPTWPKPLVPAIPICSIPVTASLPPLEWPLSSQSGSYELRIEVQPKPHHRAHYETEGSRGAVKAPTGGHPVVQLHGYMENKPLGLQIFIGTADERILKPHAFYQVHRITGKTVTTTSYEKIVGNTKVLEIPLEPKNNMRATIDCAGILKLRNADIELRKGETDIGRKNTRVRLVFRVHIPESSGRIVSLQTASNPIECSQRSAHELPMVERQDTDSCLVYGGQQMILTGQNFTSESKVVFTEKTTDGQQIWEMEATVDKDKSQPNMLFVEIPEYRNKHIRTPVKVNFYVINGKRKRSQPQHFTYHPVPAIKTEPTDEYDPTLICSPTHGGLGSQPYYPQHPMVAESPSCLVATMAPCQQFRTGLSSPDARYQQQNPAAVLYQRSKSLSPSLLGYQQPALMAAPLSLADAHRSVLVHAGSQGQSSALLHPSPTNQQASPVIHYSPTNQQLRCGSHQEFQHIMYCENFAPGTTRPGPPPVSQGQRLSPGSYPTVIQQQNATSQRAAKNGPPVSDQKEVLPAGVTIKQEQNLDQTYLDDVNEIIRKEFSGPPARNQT
Chain of UniProt Q9ULX3 (Q9ULX3 whole entry, looked up): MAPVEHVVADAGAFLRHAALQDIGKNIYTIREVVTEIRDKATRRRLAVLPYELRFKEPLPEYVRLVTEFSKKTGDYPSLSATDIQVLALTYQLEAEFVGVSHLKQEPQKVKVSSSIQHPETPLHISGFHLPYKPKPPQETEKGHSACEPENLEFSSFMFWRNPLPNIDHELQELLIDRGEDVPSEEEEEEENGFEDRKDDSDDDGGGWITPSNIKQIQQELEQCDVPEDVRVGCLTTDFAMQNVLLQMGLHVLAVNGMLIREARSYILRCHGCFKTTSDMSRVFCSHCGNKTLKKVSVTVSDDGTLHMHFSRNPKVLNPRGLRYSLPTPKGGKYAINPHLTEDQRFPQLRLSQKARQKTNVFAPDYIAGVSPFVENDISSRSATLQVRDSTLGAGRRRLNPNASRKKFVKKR
Chain of UniProt Q9BRA0 (Q9BRA0 whole entry, looked up): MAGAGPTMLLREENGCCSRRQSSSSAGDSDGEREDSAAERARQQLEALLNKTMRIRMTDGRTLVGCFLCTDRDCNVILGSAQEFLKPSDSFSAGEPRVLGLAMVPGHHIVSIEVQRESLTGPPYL

Target | log2 fold change [1] | log2 fold change [2] | log2 fold change [3] | log2 fold change [4] | log2 fold change [5]
OSBPL3 isoform 2 (UniProt Q9H4L5) | -0.02 (inactive) | -0.018 (inactive) | 0.043 (inactive) | -0.017 (inactive) | 0.004 (inactive)
NIPSNAP3A (UniProt Q9UFN0) | 0.083 (inactive) | -0.037 (inactive) | -0.013 (inactive) | -0.036 (inactive) | 0.322 (active)
NFATC2 (UniProt Q13469) | 0.027 (inactive) | 0.073 (inactive) | 0.064 (inactive) | 0.031 (inactive) | -0.1 (inactive)
NOB1 (UniProt Q9ULX3) | 0.004 (inactive) | -0.051 (inactive) | 0.038 (inactive) | -0.021 (inactive) | 0.13 (inactive)
NEXN (UniProt Q0ZGT2) | -0.31 (inactive) | 0.335 (inactive) | 0.271 (inactive) | -0.083 (inactive) | -0.22 (inactive)
NAA38 isoform 2 (UniProt Q9BRA0) | -0.002 (inactive) | 0.02 (inactive) | 0.063 (inactive) | -0.005 (inactive) | -0.344 (active)
NOA1 (UniProt Q8NC60) | -0.087 (inactive) | 0.099 (inactive) | 0.023 (inactive) | -0.014 (inactive) | -0.07 (inactive)
